Assay outcomes: PubChem BioAssay, National Center for Advancing Translational Sciences (NCATS)
D1 antag = human D1 dopamine receptor antagonism; P21728; HEK293 TREx D1 cells, calcium flux, dopamine EC80; stronger effect = lower value; activity change, negative = inhibition, % at 10 µM; 360,000 tested, 3.2% active; AID 504652; in the data active = activity change below about -30%; note: % is set by controls: 0 for no effect and ±100 for the full control effect
Target sequence (P21728 whole entry, looked up): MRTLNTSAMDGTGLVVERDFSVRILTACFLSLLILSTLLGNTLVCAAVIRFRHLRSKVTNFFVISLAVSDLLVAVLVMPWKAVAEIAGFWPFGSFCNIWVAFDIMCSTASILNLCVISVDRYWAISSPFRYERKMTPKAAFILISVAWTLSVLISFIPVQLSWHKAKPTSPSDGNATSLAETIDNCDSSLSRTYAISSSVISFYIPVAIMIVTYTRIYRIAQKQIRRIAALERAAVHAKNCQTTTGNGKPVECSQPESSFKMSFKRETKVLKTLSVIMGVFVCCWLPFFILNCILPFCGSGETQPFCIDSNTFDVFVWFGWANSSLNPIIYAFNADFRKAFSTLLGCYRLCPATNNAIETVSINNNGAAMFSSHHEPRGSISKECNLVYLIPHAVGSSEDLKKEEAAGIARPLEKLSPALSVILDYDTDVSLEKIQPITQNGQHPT
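Allosteric or orthosteric antagonism assessed as attenuation of the calcium response to EC80 dopamine, added 180 s after compound, in induced HEK293 Trex D1 cells loaded with no-wash calcium dye.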
TRHR enhancer = allosteric enhancers of human TRH receptor; 360,000 tested, 0.66% active; P34981; TRHR cells, fluo-8 calcium fluorescence, EC20 TRH enhancement; enhancement, % at 2 µM; in the data active = enhancement above about 30%; note: 0% is about no effect
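TRHR-expressing cells loaded with fluo-8 calcium dye were read kinetically (ex 480/em 530) during compound addition, then stimulated with an EC20 of TRH (10 nM final). Enhancement of the Gq-mediated intracellular calcium response was scored.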
D1 ag = activates the human D1 dopamine receptor. 360,000 tested, 1% active. HEK293 T-REx D1 cells, calcium flux, agonist mode. activation, % at 2 µM. P21728; note: 0% is about no effect
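Agonism was scored from calcium flux recorded over 180 s (1 read/s) after pintool compound addition, following a 10-cycle baseline. Cells were inducible force-coupled HEK293 TREx D1, plated overnight at 30 C and loaded with no-wash calcium dye.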
D1 potentiator = potentiators of human D1 dopamine receptor. 360,000 tested, 0.036% active. P21728. potentiation, % at 10 µM. HEK293 TREx D1 cells, calcium flux, dopamine EC20 potentiation; in the data active = potentiation above about 30%; note: 0% is about no effect
TRHR ag = activates the human TRH receptor. P34981. TRHR cells, calcium flux fluo-8, FDSS agonist mode. activation, % at 2 µM. 360,000 tested, 0.18% active; note: 0% is about no effect
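TRHR-expressing cells, plated overnight in medium with 10% serum, were loaded with fluo-8 calcium dye at room temperature. After a 10 s baseline, library compound was pin-added and calcium release was recorded kinetically (ex 480/em 530) as agonist response.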
An asterisk follows results filed as active; nt = no result shown; ! = not confirmed by another sample. An excerpt weighted towards active compounds, which were near 4.7% of everything screened. Cut-off read from the data, not from the text of the source, unless noted: active = activation above about 30%; inactive = the rest.

SMILES	D1 antag	TRHR enhancer	D1 ag	D1 potentiator	TRHR ag
C/C=C(\C)CN1CCC(Oc2cc(C(=O)NC3CC3)ccc2OC)CC1	-3	4	2	-19	1
O=C(NCCC1=CCCCC1)C(c1ccccc1)c1ccccc1	-33*	-4	5	-8	0
O=C(NCc1ccc2c(c1)OCO2)C(=O)NCC1CCCO1 (stereo not drawn)	-9	0	1	1	0
O=C(CN1CCCCCC1)N1c2ccccc2Sc2ccccc21	15	1	5	-5	2
O=C(NC1CCCCC1)c1cccc(N2C(=O)CCC2=O)c1	-16	2	3	3	0
CCCc1c(NC(=O)Nc2ccc(F)cc2)cnn1-c1ccccc1	-46*	3	14	-4	0
COc1ccc(C(=O)Oc2ccc(C3NC(=O)c4c(sc5c4CCN(C)C5)N3)cc2OC)cc1 (stereo not drawn)	-9	7	17	-3	50*
O=C(Nc1ccnn1C1CCN(C(=O)c2cc(Cl)ccc2F)CC1)C1CCOC1 (stereo not drawn)	-4	5	3	-4	-1
COc1ccccc1CNc1nc(-c2cc(C)n(C)c2C)cs1	-46*	-6	4	1	1
C=CCCC(=O)NC1CCCc2c1cnn2-c1ccccc1F (stereo not drawn)	11	10	3	-2	0
COc1ccccc1CNC(=O)c1cc2c(s1)-c1ccccc1OC2	-20	14	4	-6	0
O=S(=O)(c1ccc2ccccc2c1)N1CCN(CCO)CC1	-10	4	3	-5	-2
Cc1c(/C=N/NC(=O)C(C)(C)Oc2ccc(Cl)cc2)cnn1C	1	1	-2	-2	-1
Cc1nn(CC(=O)NCc2ccc(N(C)C)cc2)c(=O)c2nn(-c3ccccc3)c(C)c12	1	-27	1	-1	0
Cc1ccc(NC(=S)NC2CC3CCCC(C2)N3Cc2ccco2)cc1 (stereo not drawn)	-65*	10	41*	-3	0
CCc1cccc(NC(=O)CCCSc2nc3ccccc3[nH]2)c1	-36*	-8	13	-6	-2
CN(C)c1ccc2c(c1)OC(N)=C(C#N)C2c1cccc(F)c1 (stereo not drawn)	-20	-4	75*	-4	21
O=C(NCc1ccco1)c1csc2c1CCCCC2	-33*	-4	1	0	-1
CCCCN(CC)CCNC(=O)Cn1cnc2sc(C)c(S(=O)(=O)N3CCN(c4ccccc4OC)CC3)c2c1=O	8	-3	-2	2	0
CC(C)CC(C(=O)OCC(=O)c1c(N)n(C)c(=O)n(C)c1=O)N1C(=O)C2CC=CCC2C1=O (stereo not drawn)	3	-2	1	2	-1
Cc1ccc(/C=N/NC(=O)Cn2nnc(N)n2)cc1	-74*	-22	1	-8	0
Cc1cc(C(=O)NC2CCCC(C)C2C)c2ccccc2n1 (stereo not drawn)	-31*	-2	0	-12	0
Cc1cccc(NC(=O)CCCSc2nc3ccccc3[nH]2)c1	-13	2	10	-1	0
O=C(Nc1nc2ccccc2s1)c1ccc(S(=O)(=O)N2CCCC2)cc1	-46*	-1	0	0	1
O=C(CSc1nc2ccccc2c(=O)n1CCC(=O)NC1CCCCC1)Nc1ccccc1Cl	-15	3	1	-2	0
SMILES	D1 antag	TRHR enhancer	D1 ag	D1 potentiator	TRHR ag
CCCn1c(Oc2ccccc2)nc2c1c(=O)n(C)c(=O)n2C	-39*	8	-1	-4	0
CCN(CC)CC1C(=O)N(c2ccc(OC)cc2)C1c1ccccc1 (stereo not drawn)	-39*	-5	8	-5	3
Cc1cc(N2CCCCC2)nc(N)n1	5	-5	19	-1	42*
COc1ccccc1-c1noc(-c2ccccc2C(=O)NCC2CCCO2)n1 (stereo not drawn)	1	9	0	-5	0
COc1ccc(OCc2cc(C(=O)N(Cc3nccn3C)C(C)C)no2)c2ccccc12	-5	2	6	3	0
COc1cccc(NC(=O)CN(Cc2ccccc2)S(=O)(=O)c2ccc3nc(C)sc3c2)c1	-45*	7	21	-7	-1
CCN1CCN(c2nc3ccccn3c(=O)c2/C=C(\C#N)S(=O)(=O)c2ccccc2)CC1	-66*	1	2	-5	2
COc1ccccc1NC(=O)COC(=O)CCn1c(C)csc1=O	-33*	0	0	-8	0
CCCCNC(=O)Cn1cnc2ccc(S(=O)(=O)N3CCC(C)CC3)cc2c1=O	0	-5	4	-1	0
COc1ccccc1N(C)S(=O)(=O)c1ccc(C(=O)Nc2nccs2)cc1	-66*	-19	0	-5	0
COC(=O)c1cc(NC(=O)Nc2ccccc2)ccc1Cl	-54*	-2	41*	-5	1
Cc1ccc(NC(=S)NCc2ccc3c(c2)OCO3)cc1C	0	-5	9	6	1
O=C(O)c1ccc(N/N=C/c2ccc(OC(=O)c3cccc(Cl)c3)cc2)cc1	-36*	0	37*	-7	1
O=C(C1CCC(=O)N1Cc1ccccc1Cl)N1CCN(c2ccc(F)cc2)CC1 (stereo not drawn)	-48*	0	0	-6	0
Cc1ccc(S(=O)(=O)n2nc(-c3ccccc3)nc2NCc2ccc(Cl)cc2)cc1	-57*	6	5	0	3
CCS(=O)c1ccccc1C(=O)OCC(=O)Nc1cccc(S(=O)(=O)N2CCCCC2)c1 (stereo not drawn)	-15	-7	2	2	0
Cc1ccc(-c2nc(-c3cc4cccc(OCc5ccccc5F)c4oc3=O)no2)cc1	1	-8	0	1	0
Nc1ccc(-c2c3ccc(=O)cc-3oc3cc(O)ccc23)cc1C(=O)O	-1	22	245*	1	152*
O=C(/C=C/c1ccccc1O)c1ccc(Cl)cc1	-12	8	3	-2	1
Cc1[nH]c2c(C)cccc2c1CCNC(=O)c1cc2ccccc2oc1=O	3	3	-1	-5	2
CCOC(=O)c1c(C)sc(-c2c(-c3ccccc3)[nH]c3[nH]c(=O)[nH]c(=O)c23)c1O	-2	0	39*	0	-1
CN(Cc1ccccc1)S(=O)(=O)c1ccc(N2CCCC2=O)cc1	-24	7	10	0	0
O=C(Nc1c(-c2ccccc2)nc2ccccn12)c1ccccc1	2	-5	6	-2	0
